# Results filed as inconclusive are left out. The source made the active and inactive calls. The call rests on the fitted dose curve.
# Assay: Nuclear factor erythroid 2-related factor 2/antioxidant responsive element (Nrf2/ARE) small molecule agonists: luciferase reporter gene qHTS assay in human keratinocytes (AID 1919969); further: nearly all actives have a fitted effect of over 35% in size
# Details: KeratinoSens HaCaT ARE-luciferase, luminescence, 24 h; series mostly up to 92.4 µM; activity, positive = activation: at the top concentration
# From the text: National Center for Advancing Translational Sciences [NCATS]
# Division of Preclinical Innovation [DPI]
# U.S. Environmental Protection Agency [EPA]
# National Institutes of Environmental Health Sciences [NIEHS]
# National Toxicology Program [NTP]
# U.S. Food and Drug Administration [FDA]
# Oxidative stress has been implicated in the pathogenesis of a variety of diseases ranging from cancer to neurodegeneration. The antioxidant response element (ARE) signaling pathway plays an important role in the amelioration of oxidative stress. The KeratinoSens (Givaudan, Switzerland) is an in vitro test method which quantifies luciferase induction as a measure of activation of Keap1-Nrf2-antioxidationt/electrophile response element (ARE) dependant pathway in HaCaT human keratinocytes stably transfected with a selectable plasmid. The KeratinoSens assay is a cell-based assay with a reporter cell line to detect potential skin sensitizers by their ability to induce the Nrf2/ARE-response. The activation of the report gene under culture conditions can be detected by ONE-Glo Luciferase Assay System (Promega, Madison, WI). This cell line has been used to screen the Tox21 10K compound library to identify agonists that induce oxidative stress. The cytotoxicity of the Tox21 compound library against the KS-ARE cell line was tested in parallel by measuring the cell viability using CellTiter- Fluor assay system (Promega, Madison, WI) in the same wells.
# HaCaT derived cell line KeratinoSens were dispensed at 1,500 cells/5uL/well in 1536-well white wall/solid bottom plates using a Multidrop Combi (ThermoFisher Scientific, Waltham, MA) dispenser. After the assay plates were incubated at 37 C/5% CO2 for 5 h, 23 nL of compounds dissolved in DMSO, positive controls or DMSO only was transferred to the assay plate by a pintool workstation (Kalypsys, San Diego, CA). The plates were incubated at 37 C/5% CO2 for 23 h, followed by addition of 1uL/well of CellTiter-Fluor reagent into the assay plates using a Flying Reagent Dispenser (Aurora Discovery, San Diego, CA) for cell viability readout that measures cytotoxicity. After 1 h incubation at 37 C/5% CO2 the fluorescence intensity was measured using a ViewLux (PerkinElmer, Shelton, CT) plate reader. Then 4uL/well of One-Glo were added using a Flying Reagent Dispenser. After the plates were incubated at room temperature for 30 min, the luminescence intensity in the assay plates was measured using ViewLux plate reader.
# On the % scale 0 is the no-effect control and ±100 the full control effect; potency means the concentration at half of the fitted maximal effect.
Compound,"activity, positive = activation",Potency
COc1cc2nc(N3CCN(C(=O)C4CCCO4)CC3)nc(N)c2cc1OC (stereo not given),2.4% [at 42.5 µM] (inactive),
O=C(c1ccccc1)c1ccc(Cl)cc1,,61.1 µM (active)
CN1CCOC(c2ccccc2)c2ccccc2C1 (stereo not given),-1.42% [at 42.5 µM] (inactive),
O=C(O)c1cc(Cl)cc(Cl)c1O,-15.6% (inactive),
CN1CCN(C2=Nc3ccccc3Oc3ccc(Cl)cc32)CC1,6.66% [at 42.5 µM] (inactive),
CCN(CC)C(=O)N1CCN(C)CC1,-4.03% [at 42.5 µM] (inactive),
CNc1ccc(O)cc1,,24.3 µM (active)
CCCOc1ccccc1-c1nc2n[nH]nc2c(=O)[nH]1,-7.39% [at 42.5 µM] (inactive),
OC[C@H]1O[C@@H](O[C@@H]2[C@@H](CO)O[C@](O)(CO)[C@H]2O)[C@H](O)[C@@H](O)[C@H]1O,3.83% [at 42.5 µM] (inactive),
C=C1CC[C@H]2O[C@]2(C)CC[C@@H]2[C@@H]1CC2(C)C,5.12% (inactive),
CCCC1CCC(=O)O1 (stereo not given),-14.4% (inactive),
CC(C)Nc1cccnc1N1CCN(C(=O)c2cc3cc(NS(C)(=O)=O)ccc3[nH]2)CC1,-5.44% [at 42.5 µM] (inactive),
O=C(O)Cn1c(C(=O)Nc2nc(-c3ccccc3Cl)cs2)cc2ccccc21,,15 µM (active)
Cc1cccc2nccnc12,14% (inactive),
COc1cc(NS(=O)(=O)c2ccc(N)cc2)nc(OC)n1,-2.13% [at 42.5 µM] (inactive),
CCCOC(=O)c1ccc(C(=O)OCCC)nc1,8.91% (inactive),
C=CCn1c(=O)n(CC=C)c(=O)n(CC=C)c1=O,-0.701% (inactive),
COC(=O)CCCCC(CCSS/C(CCO)=C(\C)N(C=O)Cc1cnc(C)nc1N)SC(C)=O (stereo not given),0.883% [at 42.5 µM] (inactive),
Nc1cc(C(=O)O)c(O)c(S(=O)(=O)O)c1,-2.98% (inactive),
COC(C)(OC)OC,-1.88% (inactive),

Compound,"activity, positive = activation",Potency
CC(CCc1ccc(O)cc1)NCCc1ccc(O)c(O)c1 (stereo not given),-0.293% [at 42.5 µM] (inactive),
O=C(O)c1ccccc1C(=O)Nc1ccc(S(=O)(=O)Nc2nccs2)cc1,-1.95% [at 42.5 µM] (inactive),
COC(=O)c1ccc(NC(C)=O)cc1OC,-1.46% [at 42.5 µM] (inactive),
CCOC(=O)C1=C(C)NC(C)=C(C(=O)OC)C1c1cccc([N+](=O)[O-])c1 (stereo not given),-7.15% [at 42.5 µM] (inactive),
CN=C(N)NC(=O)Nc1c(C)cccc1C,-2.95% [at 42.5 µM] (inactive),
CCc1cccc(C)c1N(C(=O)C(=O)O)C(C)COC (stereo not given),-3.19% (inactive),
CC1=NN(c2ccc(C(=O)O)cc2)C(=O)C1,4.46% (inactive),
CCCCCc1ccco1,,44.7 µM (active)
CCOC(=O)c1ncn2c1CN(C)C(=O)c1cc(F)ccc1-2,-6.66% [at 42.5 µM] (inactive),
CN1CCC(=C2c3ccccc3CCc3sccc32)CC1,9.98% [at 42.5 µM] (inactive),
CN1CCN(C2Cc3ccccc3Sc3ccc(Cl)cc32)CC1 (stereo not given),-39.7% [at 42.5 µM] (inactive),
CC(C)OC(=O)c1cc2c(OCC(O)CNC(C)(C)C)cccc2[nH]1 (stereo not given),-15.1% [at 42.5 µM] (inactive),
COC(=O)[C@@H]1[C@H]2C[C@H]3c4[nH]c5ccccc5c4CCN3C[C@@H]2CC[C@@H]1O,-10% [at 42.5 µM] (inactive),
CC(=O)OC1CCCCC1C(C)(C)C (stereo not given),-1.47% (inactive),
OCCN(CCO)c1ccccc1,17.5% (inactive),
CCCCC/C=C/CC(=O)OC,0.735% (inactive),
CC(C)(C)OC(=O)N1C[C@@H](F)C[C@H]1C(=O)O,-0.583% (inactive),
CN(C(=O)C(Cl)Cl)c1ccc(OC(=O)c2ccco2)cc1,6.33% [at 42.5 µM] (inactive),
Cc1cc(NC(=O)C2=C(O)c3ccccc3S(=O)(=O)N2C)no1,4.87% [at 42.5 µM] (inactive),
CC(C)NNC(=O)c1ccncc1,0.354% [at 42.5 µM] (inactive),

# Reference: PubChem BioAssay (Tox21)
